From PubChem BioAssay AID1159580 (chemical genetic matrix, 2015)
The campaign covered roughly 5,500 compounds. About 2,000 (36%) were called active. Another 18% or so got no clear call; they are omitted. Rule as the data show it: active = normalized growth mostly below about 0.91 (no sharp cut-off); inconclusive = no clear call, values can overlap the other calls; inactive = mostly above about 0.92. This is one part of the list.

Assay: chemical genetic growth profiling, strain panel (AID 1159580);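 also: tested at 20 µM; growth read once vehicle control cultures reached saturation at 30 °C; 1 = growth at the plate median or of vehicle wells; lower values mean less growth of the strain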
Conditions: growth OD
[1] = S. cerevisiae deletion strains, locus YMR263W, strain SAP30, stronger effect = lower value
[2] = S. cerevisiae deletion strains, locus YNL153C, strain GIM3, stronger effect = lower value
[3] = S. cerevisiae deletion strains, locus YNL322C, strain KRE1, stronger effect = lower value
[4] = S. cerevisiae deletion strains, locus YPL241C, strain CIN2, stronger effect = lower value
[5] = S. cerevisiae deletion strains, locus YDL101C, strain DUN1, stronger effect = lower value
[6] = S. cerevisiae deletion strains, locus YHR030C, strain SLT2, stronger effect = lower value

Measured: normalized growth

[N-]=[N+]=Nc1ccc(C(=O)CSC[C@H](NC(=O)CC[C@H](N)C(=O)O)C(=O)NCC(=O)O)cc1
inactive: S. cerevisiae deletion strains, locus YAL040C, strain CLN3, stronger effect = lower value 1.02 | S. cerevisiae deletion strains, locus YDR363W, strain ESC2, stronger effect = lower value 0.999 | S. cerevisiae deletion strains, locus YER002W, strain NOP16, stronger effect = lower value 0.989 | S. cerevisiae deletion strains, locus YGR229C, strain SMI1, stronger effect = lower value 1 | [1] 0.997 | [2] 0.99 | S. cerevisiae deletion strains, locus YNL175C, strain NOP13, stronger effect = lower value 1.01 | S. cerevisiae deletion strains, locus YNL197C, strain WHI3, stronger effect = lower value 1.01 | S. cerevisiae deletion strains, locus YNL224C, strain SQS1, stronger effect = lower value 1.01 | [3] 1.01 | S. cerevisiae deletion strains, locus YOR083W, strain WHI5 (second series), stronger effect = lower value 1.01 | [4] 0.996

CSc1ccc(C(=O)O)s1
inactive: S. cerevisiae deletion strains, locus YAL013W, strain DEP1, stronger effect = lower value 0.969 | S. cerevisiae deletion strains, locus YBR229C, strain ROT2, stronger effect = lower value 0.931 | S. cerevisiae deletion strains, locus YCL061C, strain MRC1, stronger effect = lower value 0.938 | [5] 0.939 | S. cerevisiae deletion strains, locus YDR150W, strain NUM1, stronger effect = lower value 0.945 | S. cerevisiae deletion strains, locus YEL061C, strain CIN8, stronger effect = lower value 1.03 | [6] 1.16 | S. cerevisiae deletion strains, locus YJR043C, strain POL32, stronger effect = lower value 0.961 | S. cerevisiae deletion strains, locus YKL190W, strain CNB1, stronger effect = lower value 1.01 | S. cerevisiae deletion strains, locus YLR039C, strain RIC1, stronger effect = lower value 1.04 | S. cerevisiae deletion strains, locus YLR058C, strain SHM2 (second series), stronger effect = lower value 0.945 | S. cerevisiae deletion strains, locus YLR085C, strain ARP6, stronger effect = lower value 1.1 | S. cerevisiae deletion strains, locus YLR262C, strain YPT6, stronger effect = lower value 1.01 | S. cerevisiae deletion strains, locus YML094W, strain GIM5, stronger effect = lower value 1.04 | S. cerevisiae deletion strains, locus YMR219W, strain ESC1, stronger effect = lower value 0.957 | [1] 0.955 | S. cerevisiae deletion strains, locus YMR307W, strain GAS1, stronger effect = lower value 1.05 | S. cerevisiae deletion strains, locus YNL128W, strain TEP1, stronger effect = lower value 1.01 | [2] 0.932 | S. cerevisiae deletion strains, locus YNL298W, strain CLA4 (second series), stronger effect = lower value 1.07 | [3] 0.944 | S. cerevisiae deletion strains, locus YNR030W, strain Alg12, stronger effect = lower value 1.03 | S. cerevisiae deletion strains, locus YPL055C, strain LGE1, stronger effect = lower value 0.883 | [4] 0.906 | S. cerevisiae deletion strains, locus YPR135W, strain CTF4, stronger effect = lower value 1.11 | S. cerevisiae strains, strain wild type, stronger effect = lower value 1.01
active: S. cerevisiae deletion strains, locus YGR078C, strain PAC10, stronger effect = lower value 0.926 | S. cerevisiae deletion strains, locus YHR087W, strain rtc3, stronger effect = lower value 0.862 | S. cerevisiae deletion strains, locus YJR075W, strain HOC1, stronger effect = lower value 0.874

N#Cc1c(Br)cnn1Cc1cc(C(F)(F)F)cc(C(F)(F)F)c1
active: S. cerevisiae deletion strains, locus YLR113W, strain HOG1, stronger effect = lower value 0.761
inactive: S. cerevisiae deletion strains, locus YAR019C, strain CDC15, stronger effect = lower value 0.997 | S. cerevisiae deletion strains, locus YBL105C, strain PKC1, stronger effect = lower value 1 | S. cerevisiae deletion strains, locus YBR135W, strain CKS1, stronger effect = lower value 1.01 | S. cerevisiae deletion strains, locus YBR136W, strain MEC1, stronger effect = lower value 0.995 | S. cerevisiae deletion strains, locus YBR160W, strain CDC28, stronger effect = lower value 0.999 | S. cerevisiae deletion strains, locus YDL017W, strain CDC7, stronger effect = lower value 0.995 | S. cerevisiae deletion strains, locus YDL028C, strain MPS1, stronger effect = lower value 1 | [5] 0.988 | S. cerevisiae deletion strains, locus YDL108W, strain KIN28, stronger effect = lower value 0.997 | S. cerevisiae deletion strains, locus YDL132W, strain cdc53, stronger effect = lower value 0.999 | S. cerevisiae deletion strains, locus YDL214C, strain PRR2, stronger effect = lower value 0.863 | S. cerevisiae deletion strains, locus YDR052C, strain DBF4, stronger effect = lower value 0.993 | S. cerevisiae deletion strains, locus YDR054C, strain cdc34, stronger effect = lower value 0.989 | S. cerevisiae deletion strains, locus YDR226W, strain ADK1, stronger effect = lower value 1 | S. cerevisiae deletion strains, locus YDR477W, strain SNF1, stronger effect = lower value 0.939 | S. cerevisiae deletion strains, locus YER123W, strain YCK3, stronger effect = lower value 0.842 | S. cerevisiae deletion strains, locus YER133W, strain GLC7, stronger effect = lower value 0.919 | S. cerevisiae deletion strains, locus YFL009W, strain cdc4, stronger effect = lower value 0.993 | S. cerevisiae deletion strains, locus YFL029C, strain CAK1, stronger effect = lower value 0.998 | S. cerevisiae deletion strains, locus YFR003C, strain YPI1, stronger effect = lower value 1 | S. cerevisiae deletion strains, locus YFR019W, strain FAB1, stronger effect = lower value 0.936 | S. cerevisiae deletion strains, locus YFR028C, strain CDC14, stronger effect = lower value 1 | S. cerevisiae deletion strains, locus YGR040W, strain KSS1, stronger effect = lower value 0.925 | S. cerevisiae deletion strains, locus YGR052W, strain FMP48, stronger effect = lower value 0.946 | S. cerevisiae deletion strains, locus YGR092W, strain DBF2, stronger effect = lower value 0.919 | [6] 0.933 | S. cerevisiae deletion strains, locus YHR079C, strain IRE1, stronger effect = lower value 0.93 | S. cerevisiae deletion strains, locus YHR082C, strain KSP1, stronger effect = lower value 0.907 | S. cerevisiae deletion strains, locus YHR205W, strain SCH9, stronger effect = lower value 0.817 | S. cerevisiae deletion strains, locus YIL147C, strain SLN1, stronger effect = lower value 0.99 | S. cerevisiae deletion strains, locus YJL095W, strain BCK1, stronger effect = lower value 0.941 | S. cerevisiae deletion strains, locus YJL128C, strain PBS2, stronger effect = lower value 0.887 | S. cerevisiae deletion strains, locus YJL157C, strain FAR1, stronger effect = lower value 0.909 | S. cerevisiae deletion strains, locus YJR016C, strain ILV3, stronger effect = lower value 0.989 | S. cerevisiae deletion strains, locus YJR066W, strain TOR1 (second series), stronger effect = lower value 0.919 | S. cerevisiae deletion strains, locus YJR066W, strain TOR1, stronger effect = lower value 0.952 | S. cerevisiae deletion strains, locus YKL048C, strain ELM1, stronger effect = lower value 0.957 | S. cerevisiae deletion strains, locus YKL067W, strain YNK1, stronger effect = lower value 0.895 | S. cerevisiae deletion strains, locus YKL101W, strain HSL1, stronger effect = lower value 0.878 | S. cerevisiae deletion strains, locus YKL193C, strain SDS22, stronger effect = lower value 0.996 | S. cerevisiae deletion strains, locus YKL203C, strain TOR2, stronger effect = lower value 1 | S. cerevisiae deletion strains, locus YLR133W, strain CKI1, stronger effect = lower value 0.926 | S. cerevisiae deletion strains, locus YLR403W, strain SFP1, stronger effect = lower value 0.933 | S. cerevisiae deletion strains, locus YML070W, strain DAK1, stronger effect = lower value 0.884 | S. cerevisiae deletion strains, locus YMR001C, strain CDC5, stronger effect = lower value 0.997 | S. cerevisiae deletion strains, locus YMR205C, strain PFK2 (second series), stronger effect = lower value 0.907 | S. cerevisiae deletion strains, locus YMR277W, strain FCP1, stronger effect = lower value 1 | S. cerevisiae deletion strains, locus YNL006W, strain LST8, stronger effect = lower value 0.997 | S. cerevisiae deletion strains, locus YNL020C, strain ARK1, stronger effect = lower value 0.888 | S. cerevisiae deletion strains, locus YNL161W, strain CBK1, stronger effect = lower value 0.994 | S. cerevisiae deletion strains, locus YNL183C, strain NPR1, stronger effect = lower value 0.931 | S. cerevisiae deletion strains, locus YNL207W, strain RIO2, stronger effect = lower value 0.99 | S. cerevisiae deletion strains, locus YNL222W, strain SSU72, stronger effect = lower value 0.996 | S. cerevisiae deletion strains, locus YNL307C, strain MCK1 (second series), stronger effect = lower value 0.903 | S. cerevisiae deletion strains, locus YOL078W, strain AVO1, stronger effect = lower value 0.999 | S. cerevisiae deletion strains, locus YOL136C, strain PFK27, stronger effect = lower value 0.859 | S. cerevisiae deletion strains, locus YOR061W, strain CKA2, stronger effect = lower value 0.867 | S. cerevisiae deletion strains, locus YOR119C, strain RIO1, stronger effect = lower value 0.974 | S. cerevisiae deletion strains, locus YOR231W, strain MKK1, stronger effect = lower value 0.903 | S. cerevisiae deletion strains, locus YOR329C, strain SCD5, stronger effect = lower value 0.991 | S. cerevisiae deletion strains, locus YPL031C, strain PHO85, stronger effect = lower value 0.922 | S. cerevisiae deletion strains, locus YPL153C, strain RAD53, stronger effect = lower value 0.928 | S. cerevisiae deletion strains, locus YPL204W, strain HRR25, stronger effect = lower value 0.943 | S. cerevisiae deletion strains, locus YPL209C, strain IPL1, stronger effect = lower value 1 | S. cerevisiae deletion strains, locus YPL256C, strain CLN2, stronger effect = lower value 0.876 | S. cerevisiae deletion strains, locus YPR025C, strain CCL1, stronger effect = lower value 0.999 | S. cerevisiae deletion strains, locus YPR106W, strain ISR1, stronger effect = lower value 0.983 | S. cerevisiae deletion strains, locus YPR111W, strain DBF20, stronger effect = lower value 0.959 | S. cerevisiae deletion strains, strain NNK1, stronger effect = lower value 0.956 | S. cerevisiae deletion strains, strain TSCII, stronger effect = lower value 0.998
